# Data from PubChem BioAssay (NCATS).
# Records with an inconclusive call do not appear. Where a call stands in place of a potency, no number is given. The source made the active and inactive calls. Unless noted, calls come from the whole dose curve; as a rule, active = well fitted curve in the direction sought with a large enough effect; inconclusive = small, poorly fitted or top-dose-only effect, or another doubt; inactive = no such curve, though single readings can be large; an effect the other way counts as inactive or inconclusive.
# How the values were obtained:
# [1] = target: Glutathione peroxidase 1 (Homo sapiens) (UniProt P07203); experiment: Primary qHTS Assay for Inhibitors of Recombinant Selenoprotein Glutathione Peroxidase 1 (GPX1) (AID 1845191); note: nearly all actives have a fitted effect of over 65% in size
# Outline: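 10 nM GPX1 + cpd, 30 min RT; start w/ 1 mM GSH, 0.5 mM cumene hydroperoxide, 0.5 mM NADPH, 100 nM GR, 0.01% BSA; buffer 50 mM Tris-HCl pH 7.5, 2 mM EDTA, 150 mM NaCl; Fl 340/450, 0 & 15 min.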
# [2] = target: Phospholipid hydroperoxide glutathione peroxidase GPX4 (Homo sapiens) (UniProt P36969); experiment: Primary qHTS Assay for Inhibitors of Recombinant Selenoprotein Glutathione Peroxidase 4 (GPX4) (AID 1845192); note: nearly all actives have a fitted effect of over 65% in size; for activity change, negative = inhibition: series mostly up to about 50 µM
# Outline: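 NADPH consumption, followed by fluorescence at 340/450 nm between 0 and 15 min, reports GPX4 activity via coupled glutathione reductase (100 nM). Enzyme 200 nM was pre-exposed to compound 30 min; 0.5 mM cumene hydroperoxide and 1 mM GSH served as substrates.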
# [3] = target: Luciferin 4-monooxygenase (Photinus pyralis) (UniProt P08659); experiment: Primary firefly luciferase (FLuc) qHTS assay for identification of artifact compounds. (AID 1845220); note: nearly all actives have a fitted effect of over 60% in size; note: potency is the fitted concentration of half-maximal effect; for activity change, negative = inhibition: series mostly up to about 54 µM
# Outline: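 Compounds sat 15 min at room temperature with 10 uM luciferin and 10 uM ATP (pH 7.6 Tris acetate). Firefly luciferase (10 nM final) was then added, and luminescence was read 5 min later. Data normalized to no-enzyme and DMSO controls were Hill-fitted.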
# [4] = Primary fluorescence-based thiol-reactive (MSTI) qHTS assay for identification of artifact compounds. (AID 1845221); note: nearly all actives have a fitted effect of over 65% in size; note: potency is the fitted concentration of half-maximal effect;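 for activity change, negative = thiol reactive: series mostly up to about 54 µM; thiol-reactive compounds lower the probe fluorescence signal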
# Outline: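 MSTI probe at 4 uM final in 2% DMSO/PBS pH 7.4; compounds, 1 h at room temperature in dark. Fluorescence Ex/Em 525/598 nm, normalised to Acetyl-MSTI and MSTI, fitted to 4-parameter Hill.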
# [5] = tested on: Nanoluciferase (engineered Oplophorus gracilirostris luciferase); experiment: Primary Nanoluciferase (NLuc) qHTS assay for identification of artifact compounds. (AID 1845222); note: series mostly up to about 54 µM
# Outline: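 Luminescence from secreted NLuc (filtered, 1:55-diluted S16 cell medium) read 5 min after Nano-Glo substrate; compounds preincubated 15 min, RT. Hill fits of inhibition normalized to DMSO and no-enzyme.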
# [6] = Primary redox qHTS assay for identification of artifact compounds. (AID 1845223)
# Outline: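 Amplex Red (25 uM) and HRP (250 mU/mL) in HBSS, with compounds for 15 min, then 250 uM DTT for 30 min, room temperature, dark. Fluorescence 525/598 nm read; normalized to DMSO and 10 uM DA3003; Hill fit.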
# [7] = target: Cytochrome P450 3A4 (Homo sapiens) (UniProt P08684); experiment: qHTS for inhibitors of CYP3A4 against the NCATS DSHEA and TCM libraries (AID 1919971);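 note: inhibition lowers luminescence from luciferin made by CYP3A4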
# Outline: (§1)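 Luminescent P450-Glo format: compounds preincubated 15 min with enzyme and luciferin substrate, reaction run 30-45 min after NADPH regeneration solution. Intraplate controls: ketoconazole for CYP3A4 and CYP2C19, sulfaphenazole for CYP2C9.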
# [8] = target: Cytochrome P450 2D6 (Homo sapiens) (UniProt P10635); experiment: qHTS for inhibitors of CYP2D6 against the NCATS DSHEA and TCM libraries (AID 1919972)
# Outline: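 Luminescent P450-Glo read-out of CYP2D6 turnover of a luciferin substrate after NADPH-driven reaction of 30-45 min at room temperature. Compounds were first preincubated 15 min with enzyme at titrated concentrations; quinidine was the intraplate control.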
# [9] = target: Cytochrome P450 2C19 (Homo sapiens) (UniProt P33261); experiment: qHTS for inhibitors of CYP2C19 against the NCATS DSHEA and TCM libraries (AID 1919974);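 note: luminescence from luciferin released by CYP2C19 oxidation of a pro-luciferin substrate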; note: potency is the fitted concentration of half-maximal effect
# Outline: as §1
# [10] = KB-3-1 P-gp reporter qHTS against the NCATS DSHEA and TCM libraries (AID 1919975)
# Outline: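 Cell viability by CellTiter-Glo luminescence following ~72 h compound exposure (concentration-response). Uses parental, non-P-gp-overexpressing KB-3-1 line, 500 cells/well in DMEM/10% FBS, attached ~4 h before dosing.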
# [11] = target: Cytochrome P450 1A2 (Homo sapiens) (UniProt P05177); experiment: qHTS for inhibitors of CYPIA2 against the NCATS DSHEA and TCM libraries (AID 1919976); note: potency is the fitted concentration of half-maximal effect;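 for activity change, negative = inhibition: light from luciferin formed by CYP1A2 from a pro-luciferin substrate; series mostly up to about 37 µM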
# Outline: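 Human CYP1A2 with pro-luciferin substrate (typically 100 mM KPO4), 15 min preincubation with compound, then 1x NADPH regeneration for 30-45 min at room temperature in the dark. Luciferin quantified by luciferase luminescence; furafylline intraplate control.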
# [12] = qHTS Counterscreen for compound interference against the NCATS DSHEA and TCM libraries (AID 1919978); conditions: firefly luciferase detection reagent interference, luminescence;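 note: compounds preincubated with 1 µM D-luciferin or buffer before detection reagent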
# Outline: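 With 1 uM D-luciferin or phosphate buffer only, compounds at final 19.5 nM–39.8 uM were incubated for 15 min at room temperature. Luciferase detection reagent was then added, and luminescence was measured after a further 30 min at room temperature.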
# [13] = Dual reporter qHTS for agonist of Pregnane X Receptor (hPXR) against the NCATS DSHEA and TCM libraries: Fluorescence readout (AID 1920058)
# Outline: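 hPXR-Luc HepG2 cells, 2000/well in charcoal-stripped serum, attached 5 h, dosed for ~24 h at 37 °C. Fluorescence read is CellTiter-Fluor viability (Ex/Em 405/540 nm); rifampicin positive, tetraoctyl ammonium bromide (92 µM) cytotoxicity controls.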
# [14] = target: Nuclear receptor subfamily 1 group I member 2 (Homo sapiens) (UniProt O75469); experiment: Dual reporter qHTS for agonist of Pregnane X Receptor (hPXR) against the NCATS DSHEA and TCM libraries: Luminescence readout (AID 1920059)
# Outline: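 Luminescent PXR reporter read (ONE-Glo) after a CellTiter-Fluor viability read, following 24 h, 37C treatment of HepG2 cells stably carrying hPXR-Luc.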
# [15] = target: Nuclear receptor subfamily 1 group I member 2 (Homo sapiens) (UniProt O75469); experiment: Dual reporter qHTS for antagonist of Pregnane X Receptor (hPXR) against the NCATS DSHEA and TCM libraries: Luminescence Readout (AID 1920060);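 note: HepG2 cells carrying hPXR luciferase reporter stimulated with rifampicin at 2 µM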
# Outline: (§2)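 HepG2 hPXR-Luc, 2000 cells/well, charcoal-stripped FBS medium; 5 h attach; RIF 2 uM final; 24 h 37C/5% CO2; CellTiter-Fluor 1 h, fluor 405/540; ONE-Glo 30 min RT, lum.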
# [16] = Dual reporter qHTS for antagonist of Pregnane X Receptor (hPXR) against the NCATS DSHEA and TCM libraries: Fluorescence Readout (AID 1920061)
# Outline: as §2
# [17] = target: Cytochrome P450 2C9 (Homo sapiens) (UniProt P11712); experiment: qHTS for inhibitors of CYP2C9 against the NCATS DSHEA and TCM libraries (AID 1919973);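 note: luminogenic pro-luciferin CYP2C9 substrate turned into luciferin with NADPH regeneration; series mostly up to about 34 µM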
# Outline: as §1
# [18] = qHTS drug screen for cell cycle checkpoint inhibitors in PARPi-resistant BRCA-mutant ovarian cancer cell lines. (AID 1963452; calls by dose curve); conditions: PEO1/OlaR viability, CellTiter-Glo luminescence, 96 h, stronger effect = lower value
# Outline: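 PEO1, PEO4 and PEO1/OlaR ovarian cancer cells, 600 per well, exposed 96 h at 37C to a dilution series. Viability read by CellTiter-Glo luminescence, normalized to DMSO and empty wells; activity summarized as Z-AUC.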
# [19] = measured here: PEO1 parental Z-AUC
# Cytochrome P450 2C19 (Homo sapiens), sequence (P33261 whole entry, looked up): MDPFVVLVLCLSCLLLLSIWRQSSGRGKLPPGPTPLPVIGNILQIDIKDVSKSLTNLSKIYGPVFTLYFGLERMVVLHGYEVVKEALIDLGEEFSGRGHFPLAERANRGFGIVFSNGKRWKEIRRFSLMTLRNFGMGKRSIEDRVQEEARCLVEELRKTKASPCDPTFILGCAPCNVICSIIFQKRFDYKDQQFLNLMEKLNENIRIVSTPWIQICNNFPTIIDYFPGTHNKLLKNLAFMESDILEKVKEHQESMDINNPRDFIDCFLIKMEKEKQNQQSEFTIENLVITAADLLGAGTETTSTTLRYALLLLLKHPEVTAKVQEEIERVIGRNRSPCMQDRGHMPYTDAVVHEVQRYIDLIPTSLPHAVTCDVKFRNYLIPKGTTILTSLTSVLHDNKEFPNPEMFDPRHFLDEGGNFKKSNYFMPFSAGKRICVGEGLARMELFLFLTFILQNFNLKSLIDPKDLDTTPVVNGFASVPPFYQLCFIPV
# Nuclear receptor subfamily 1 group I member 2 (Homo sapiens), sequence (O75469 whole entry, looked up): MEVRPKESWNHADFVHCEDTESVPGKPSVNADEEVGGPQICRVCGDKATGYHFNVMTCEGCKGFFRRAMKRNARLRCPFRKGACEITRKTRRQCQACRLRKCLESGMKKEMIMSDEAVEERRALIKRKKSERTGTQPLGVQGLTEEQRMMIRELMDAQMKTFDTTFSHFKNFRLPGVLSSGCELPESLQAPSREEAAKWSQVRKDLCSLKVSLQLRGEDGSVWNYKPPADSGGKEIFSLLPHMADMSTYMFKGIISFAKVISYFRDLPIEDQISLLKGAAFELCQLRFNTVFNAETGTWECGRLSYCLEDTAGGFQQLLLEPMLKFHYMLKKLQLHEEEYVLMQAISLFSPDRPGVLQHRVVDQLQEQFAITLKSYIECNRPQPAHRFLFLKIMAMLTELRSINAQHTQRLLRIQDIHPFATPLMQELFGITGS
# Glutathione peroxidase 1 (Homo sapiens), sequence (P07203 whole entry, looked up): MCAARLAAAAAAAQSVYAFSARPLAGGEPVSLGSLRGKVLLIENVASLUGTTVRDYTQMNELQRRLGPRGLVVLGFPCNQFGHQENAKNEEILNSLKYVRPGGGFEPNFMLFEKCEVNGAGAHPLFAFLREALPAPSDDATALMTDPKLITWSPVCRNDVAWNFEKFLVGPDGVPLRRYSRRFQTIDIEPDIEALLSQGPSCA
# Phospholipid hydroperoxide glutathione peroxidase GPX4 (Homo sapiens), sequence (P36969 whole entry, looked up): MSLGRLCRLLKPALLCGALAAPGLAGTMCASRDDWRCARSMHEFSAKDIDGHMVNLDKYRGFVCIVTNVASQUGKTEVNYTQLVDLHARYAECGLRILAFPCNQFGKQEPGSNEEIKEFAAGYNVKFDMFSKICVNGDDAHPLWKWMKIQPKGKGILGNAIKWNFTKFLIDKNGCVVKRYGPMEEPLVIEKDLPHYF
# Cytochrome P450 1A2 (Homo sapiens), sequence (P05177 whole entry, looked up): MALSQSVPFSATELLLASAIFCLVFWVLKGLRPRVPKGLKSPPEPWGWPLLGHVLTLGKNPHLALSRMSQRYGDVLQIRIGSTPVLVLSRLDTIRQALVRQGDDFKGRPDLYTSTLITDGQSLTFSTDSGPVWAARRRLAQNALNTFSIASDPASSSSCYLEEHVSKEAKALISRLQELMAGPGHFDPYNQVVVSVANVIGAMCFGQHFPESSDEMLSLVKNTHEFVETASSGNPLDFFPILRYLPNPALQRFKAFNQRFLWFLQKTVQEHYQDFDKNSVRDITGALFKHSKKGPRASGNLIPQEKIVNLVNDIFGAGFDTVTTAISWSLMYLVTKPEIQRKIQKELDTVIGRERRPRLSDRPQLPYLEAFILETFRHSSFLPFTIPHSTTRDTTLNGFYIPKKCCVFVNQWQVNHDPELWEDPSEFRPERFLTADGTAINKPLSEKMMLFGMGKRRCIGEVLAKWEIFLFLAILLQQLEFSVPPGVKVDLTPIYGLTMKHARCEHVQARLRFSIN
# Cytochrome P450 2D6 (Homo sapiens), sequence (P10635 whole entry, looked up): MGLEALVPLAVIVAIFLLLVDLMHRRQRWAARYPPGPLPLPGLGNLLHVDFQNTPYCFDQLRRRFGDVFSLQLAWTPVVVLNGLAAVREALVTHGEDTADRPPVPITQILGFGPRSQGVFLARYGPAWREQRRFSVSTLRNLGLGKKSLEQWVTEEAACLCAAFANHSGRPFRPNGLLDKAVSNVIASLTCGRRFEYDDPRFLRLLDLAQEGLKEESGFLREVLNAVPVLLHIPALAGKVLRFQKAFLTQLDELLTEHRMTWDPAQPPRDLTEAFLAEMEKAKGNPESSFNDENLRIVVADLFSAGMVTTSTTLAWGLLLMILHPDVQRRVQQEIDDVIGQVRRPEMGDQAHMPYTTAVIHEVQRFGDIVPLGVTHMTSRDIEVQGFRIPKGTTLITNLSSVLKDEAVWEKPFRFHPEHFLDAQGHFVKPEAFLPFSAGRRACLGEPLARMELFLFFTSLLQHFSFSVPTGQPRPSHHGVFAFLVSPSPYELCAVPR
# Cytochrome P450 3A4 (Homo sapiens), sequence (P08684 whole entry, looked up): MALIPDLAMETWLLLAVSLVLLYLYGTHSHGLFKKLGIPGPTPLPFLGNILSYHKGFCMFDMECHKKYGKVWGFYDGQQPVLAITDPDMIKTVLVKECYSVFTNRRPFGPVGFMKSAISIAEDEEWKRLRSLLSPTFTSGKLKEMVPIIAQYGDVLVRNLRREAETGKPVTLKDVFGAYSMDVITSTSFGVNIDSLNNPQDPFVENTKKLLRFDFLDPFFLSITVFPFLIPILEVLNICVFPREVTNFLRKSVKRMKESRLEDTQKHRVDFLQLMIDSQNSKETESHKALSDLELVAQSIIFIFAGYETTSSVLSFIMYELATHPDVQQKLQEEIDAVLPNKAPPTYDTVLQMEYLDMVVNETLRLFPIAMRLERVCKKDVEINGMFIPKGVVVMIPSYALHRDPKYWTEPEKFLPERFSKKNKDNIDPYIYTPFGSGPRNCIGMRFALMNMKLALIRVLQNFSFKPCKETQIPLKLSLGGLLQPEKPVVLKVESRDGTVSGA
# Cytochrome P450 2C9 (Homo sapiens), sequence (P11712 whole entry, looked up): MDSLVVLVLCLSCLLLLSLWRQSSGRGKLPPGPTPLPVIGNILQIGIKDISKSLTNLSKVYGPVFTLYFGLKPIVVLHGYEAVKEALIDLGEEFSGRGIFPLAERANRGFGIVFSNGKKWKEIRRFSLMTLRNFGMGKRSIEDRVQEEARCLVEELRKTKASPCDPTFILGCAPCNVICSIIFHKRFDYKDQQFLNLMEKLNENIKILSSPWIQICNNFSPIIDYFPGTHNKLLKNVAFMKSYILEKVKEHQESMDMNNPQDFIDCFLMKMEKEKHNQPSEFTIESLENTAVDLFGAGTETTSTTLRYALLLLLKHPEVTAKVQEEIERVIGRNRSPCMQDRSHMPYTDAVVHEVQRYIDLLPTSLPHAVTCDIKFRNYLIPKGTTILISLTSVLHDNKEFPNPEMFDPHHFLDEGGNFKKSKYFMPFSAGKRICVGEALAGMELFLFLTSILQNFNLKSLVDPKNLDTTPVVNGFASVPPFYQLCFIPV
structure (smiles),measurement,setting,value
C[C@H]1[C@H](O)O[C@@H]2O[C@@]3(C)CC[C@H]4[C@H](C)CC[C@@H]1[C@@]24OO3,Potency,[1],inactive
same,Potency,[2],inactive
same,Potency,[3],inactive
same,Potency,[4],inactive
same,Potency,[5],inactive
same,Potency,[6],inactive
COC(=O)C1=CO[C@@H](O)C2C(CO)=CCC12 (stereo not given in full),Potency,[1],inactive
same,Potency,[2],inactive
same,Potency,[3],inactive
same,Potency,[4],inactive
same,Potency,[5],inactive
same,Potency,[6],inactive
COc1cc2c(c(OC)c1CC=C(C)C)C[C@H](c1ccc(O)cc1O)CO2,Potency,[1],inactive
same,Potency,[2],inactive
same,Potency,[3],inactive
same,Potency,[4],13.1 µM (active)
same,Potency,[5],inactive
same,Potency,[6],inactive
Nc1ncnc2c([C@@H]3N[C@H](CO)[C@@H](O)[C@H]3O)c[nH]c12,Potency,[1],inactive
same,Potency,[2],inactive
same,Potency,[3],inactive
same,Potency,[4],inactive
same,Potency,[5],inactive
same,Potency,[6],inactive
CC(C)=CCC(O)/C(C)=C/CO[C@@H]1O[C@H](CO)[C@@H](O)[C@H](O)[C@H]1O (stereo not given in full),Potency,[1],inactive
same,Potency,[2],inactive
same,Potency,[3],inactive
same,Potency,[4],inactive
same,Potency,[5],inactive
same,Potency,[6],inactive
same,outcome,[7],inactive
same,outcome,[8],inactive
same,Potency,[9],2.51 µM (active)
same,outcome,[10],inactive
same,Potency,[11],3.55 µM (active)
same,max response,[12],-4.77% (inactive)
same,outcome,[13],inactive
same,outcome,[14],inactive
same,outcome,[15],inactive
same,outcome,[16],inactive
CC(C)=CCC[C@](C)(O)[C@H]1CC[C@]2(C)[C@@H]1[C@H](O)CC1[C@@]3(C)CC[C@H](O)C(C)(C)[C@@H]3[C@@H](O[C@@H]3O[C@H](CO)[C@@H](O)[C@H](O)[C@H]3O[C@@H]3O[C@H](CO)[C@@H](O)[C@H](O)[C@H]3O)C[C@]12C (stereo not given in full),Potency,[1],inactive
same,Potency,[2],inactive
same,Potency,[3],inactive
same,Potency,[4],inactive
same,Potency,[5],inactive
same,Potency,[6],inactive
same,outcome,[7],inactive
same,outcome,[8],inactive
same,outcome,[17],inactive
same,Potency,[9],inactive
same,outcome,[10],inactive
same,Potency,[11],inactive
same,max response,[12],-4.33% (inactive)
same,outcome,[13],inactive
same,outcome,[14],inactive
same,outcome,[15],inactive
same,outcome,[16],inactive
Cc1cccc(Oc2cnc(=O)[nH]c2)c1,Potency,[1],inactive
same,Potency,[2],inactive
same,Potency,[3],inactive
same,Potency,[4],inactive
same,Potency,[5],inactive
same,Potency,[6],inactive
same,Z-AUC,[18],-0.692 (inactive)
same,Z-AUC,[18]; [19],-0.81
same,Z-AUC,[18]; measured here: PEO4 Z-AUC,-0.687
CCC(C)C(=O)OC1CC(C)C=C2C=CC(C)C(CCC(O)CC(O)CC(=O)O)C21 (stereo not given),Potency,[1],inactive
same,Potency,[2],inactive
same,Potency,[3],inactive
same,Potency,[4],inactive
same,Potency,[5],inactive
same,Potency,[6],inactive
C[C@@]12CC[C@@H]3[C@@](CC[C@H]4[C@@]3(C)CCC[C@@]4(C)C(=O)O)(CC1=O)C2,Potency,[1],inactive
same,Potency,[2],inactive
same,Potency,[3],inactive
same,Potency,[4],inactive
same,Potency,[5],inactive
same,Potency,[6],inactive
same,outcome,[8],inactive
same,Potency,[9],14.1 µM (active)
same,outcome,[10],inactive
same,Potency,[11],inactive
same,max response,[12],0.713% (inactive)
same,outcome,[13],inactive
same,outcome,[14],inactive
same,outcome,[15],inactive
same,outcome,[16],inactive
CC1(C)CC(=O)C2=C(C1)NC(=S)NC2c1cccc(O)c1 (stereo not given),Potency,[1],inactive
same,Potency,[2],inactive
same,Potency,[3],inactive
same,Potency,[4],inactive
same,Potency,[5],inactive
same,Potency,[6],inactive
C=C1[C@H](OC(C)=O)[C@H]2[C@@H](OC(C)=O)[C@](C)(OC(C)=O)C[C@]2(OC(C)=O)C(=O)[C@H](C)/C=C/C(C)(C)C(=O)[C@H](OC(=O)C(C)C)[C@H]1OC(C)=O,Potency,[1],inactive
same,Potency,[2],inactive
same,Potency,[3],inactive
same,Potency,[4],inactive
same,Potency,[5],inactive
same,Potency,[6],inactive
CNS(=O)(=O)c1ccccc1Nc1nc(Nc2ccc(N3CCN(C)CC3)cc2OC)ncc1Cl,Potency,[1],inactive
same,Potency,[2],inactive
same,Potency,[3],inactive
same,Potency,[4],2.38 µM (active)
same,Potency,[5],inactive
same,Potency,[6],inactive
COc1cc(/C=C/C=O)cc(OC)c1O[C@@H]1O[C@H](CO)[C@@H](O)[C@H](O)[C@H]1O,Potency,[1],inactive
same,Potency,[2],inactive
same,Potency,[3],inactive
same,Potency,[4],14.7 µM (active)
same,Potency,[5],inactive
same,Potency,[6],inactive
O=C1Nc2ccccc2C(O)(c2ccccc2)C1O (stereo not given),Potency,[1],inactive
same,Potency,[2],inactive
same,Potency,[3],inactive
same,Potency,[4],inactive
same,Potency,[5],inactive
same,Potency,[6],inactive
O=C(c1ccccc1)c1ccc2nc(NC(=O)c3csc(C4CCN(c5ncnc6ccsc56)CC4)n3)[nH]c2c1,Potency,[1],inactive
same,Potency,[2],inactive
same,Potency,[3],inactive
same,Potency,[4],inactive
same,Potency,[5],inactive
same,Potency,[6],inactive
C[C@@H]1O[C@@H](OC[C@H]2O[C@@H](Oc3cc(O)cc4c3C(=O)C(O)(Cc3ccc(O)cc3)O4)[C@H](O)[C@@H](O)[C@@H]2O)[C@H](O)[C@H](O)[C@H]1O (stereo not given in full),Potency,[1],inactive
same,Potency,[2],inactive
same,Potency,[3],inactive
same,Potency,[4],inactive
same,Potency,[5],inactive
same,Potency,[6],inactive
N#Cc1cc(F)cc(-c2nc(-c3ccccn3)no2)c1,Potency,[1],inactive
same,Potency,[2],inactive
same,Potency,[3],7.57 µM (active)
same,Potency,[4],inactive
same,Potency,[5],inactive
same,Potency,[6],inactive
CC(=O)N[C@H]1[C@H](O[C@H]2CC[C@@]3(C)C(CC[C@]4(C)C3CC=C3C5CC(C)(C)CC[C@]5(C(=O)O)[C@H](O)C[C@]34C)C2(C)C)O[C@H](CO[C@@H]2OC[C@H](O)[C@H](O)[C@H]2O[C@@H]2OC[C@@H](O)[C@H](O)[C@H]2O)[C@@H](O)[C@@H]1O (stereo not given in full),Potency,[1],inactive
same,Potency,[2],inactive
same,"activity change, negative = inhibition",[3],-1.17% [at 11.6 µM] (inactive)
same,"activity change, negative = thiol reactive",[4],85% [at 11.5 µM] (inactive)
same,"activity, negative = inhibition",[5],0% [at 11.6 µM] (inactive)
same,redox activity (% of DA3003),[6],8.12% [at 11.5 µM] (inactive)
COc1ccc(Cl)c(Nc2nc3ccccc3nc2NS(=O)(=O)c2cccc(NC(=O)C(C)(C)N)c2)c1,Potency,[1],inactive
same,Potency,[2],inactive
same,Potency,[3],inactive
same,Potency,[4],inactive
same,Potency,[5],inactive
same,Potency,[6],inactive
same,Z-AUC,[18],-0.00434 (inactive)
same,Z-AUC,[18]; [19],0.542
same,Z-AUC,[18]; measured here: PEO4 Z-AUC,0.742
